Source: PubChem BioAssay AID1159580 (chemical genetic matrix, 2015)
Where “and” joins values, the source holds several entries; their conditions need not be identical. Equal values may be shown once. The campaign covered roughly 5,500 compounds. About 2,000 (36%) were called active. Inconclusive results (about 18%) are left out. Rule as the data show it: active = normalized growth mostly below about 0.91 (no sharp cut-off); inconclusive = no clear call, values can overlap the other calls; inactive = mostly above about 0.92. Some of the results follow.

Assay: chemical genetic growth profiling, strain panel (AID 1159580);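 also: tested at 20 µM; growth read once vehicle control cultures reached saturation at 30 °C; 1 = growth at the plate median or of vehicle wells; lower values mean less growth of the strain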
Conditions: growth OD

Measured: normalized growth

COc1ccc(Cc2nccc3cc(OC)c(OC)cc23)cc1OC
inactive: S. cerevisiae deletion strains, locus YJR066W, strain TOR1, stronger effect = lower value 0.975 | S. cerevisiae deletion strains, locus YJR075W, strain HOC1, stronger effect = lower value 0.995 | S. cerevisiae deletion strains, locus YKL009W, strain mrt4, stronger effect = lower value 0.984 | S. cerevisiae deletion strains, locus YKL068W, stronger effect = lower value 0.999 | S. cerevisiae deletion strains, locus YKL085W, strain MDH1 (second series), stronger effect = lower value 0.991 | S. cerevisiae deletion strains, locus YKL085W, strain MDH1, stronger effect = lower value 0.991 | S. cerevisiae deletion strains, locus YKL160W, strain elf1, stronger effect = lower value 1.02 | S. cerevisiae deletion strains, locus YKL190W, strain CNB1, stronger effect = lower value 1.01 | S. cerevisiae deletion strains, locus YKR001C, strain vps1, stronger effect = lower value 0.961 | S. cerevisiae deletion strains, locus YKR026C, strain gcn3, stronger effect = lower value 1 | S. cerevisiae deletion strains, locus YKR091W, strain srl3, stronger effect = lower value 0.998 | S. cerevisiae deletion strains, locus YLL001W, strain dnm1, stronger effect = lower value 1.01 | S. cerevisiae deletion strains, locus YLL026W, stronger effect = lower value 1 | S. cerevisiae deletion strains, locus YLL041C, strain sdh2, stronger effect = lower value 1 | S. cerevisiae deletion strains, locus YLR027C, strain aat2, stronger effect = lower value 0.994 | S. cerevisiae deletion strains, locus YLR039C, strain RIC1, stronger effect = lower value 1 | S. cerevisiae deletion strains, locus YLR058C, strain SHM2, stronger effect = lower value 1.02 | S. cerevisiae deletion strains, locus YLR102C, strain apc9, stronger effect = lower value 0.988 | S. cerevisiae deletion strains, locus YLR113W, strain HOG1, stronger effect = lower value 0.975 | S. cerevisiae deletion strains, locus YLR221C, strain rsa3, stronger effect = lower value 1.01 | S. cerevisiae deletion strains, locus YLR258W, strain gsy2, stronger effect = lower value 1 | S. cerevisiae deletion strains, locus YLR262C, strain YPT6 (second series), stronger effect = lower value 1.01 | S. cerevisiae deletion strains, locus YLR262C, strain YPT6, stronger effect = lower value 1.01 | S. cerevisiae deletion strains, locus YLR268W, strain sec22, stronger effect = lower value 0.967 | S. cerevisiae deletion strains, locus YLR320W, strain mms22, stronger effect = lower value 1.01 | S. cerevisiae deletion strains, locus YLR330W, strain CHS5, stronger effect = lower value 1.01 | S. cerevisiae deletion strains, locus YLR342W, strain FKS1 (second series), stronger effect = lower value 0.996 | S. cerevisiae deletion strains, locus YLR342W, strain FKS1, stronger effect = lower value 1.01 | S. cerevisiae deletion strains, locus YLR357W, strain rsc2, stronger effect = lower value 0.972 | S. cerevisiae deletion strains, locus YLR370C, strain arc18, stronger effect = lower value 0.992 | S. cerevisiae deletion strains, locus YLR371W, strain rom2, stronger effect = lower value 0.999 | S. cerevisiae deletion strains, locus YLR384C, strain iki3, stronger effect = lower value 1 | S. cerevisiae deletion strains, locus YLR418C, strain cdc73, stronger effect = lower value 0.933 | S. cerevisiae deletion strains, locus YML016C, strain PPZ1, stronger effect = lower value 1.01 | S. cerevisiae deletion strains, locus YML032C, strain rad52, stronger effect = lower value 0.977 | S. cerevisiae deletion strains, locus YML120C, strain ndi1, stronger effect = lower value 1 | S. cerevisiae deletion strains, locus YML124C, strain tub3, stronger effect = lower value 0.988 | S. cerevisiae deletion strains, locus YMR058W, strain fet3, stronger effect = lower value 1.01 | S. cerevisiae deletion strains, locus YMR078C, strain ctf18, stronger effect = lower value 0.991 | S. cerevisiae deletion strains, locus YMR125W, strain sto1, stronger effect = lower value 0.994 | S. cerevisiae deletion strains, locus YMR129W, stronger effect = lower value 0.998 | S. cerevisiae deletion strains, locus YMR205C, strain PFK2, stronger effect = lower value 1.02 | S. cerevisiae deletion strains, locus YMR223W, strain ubp8, stronger effect = lower value 0.987 | S. cerevisiae deletion strains, locus YMR231W, strain pep5, stronger effect = lower value 1.01 | S. cerevisiae deletion strains, locus YMR307W, strain GAS1, stronger effect = lower value 0.988 and 0.997 | S. cerevisiae deletion strains, locus YNL067W, strain RPL9B, stronger effect = lower value 1.01 | S. cerevisiae deletion strains, locus YNL071W, strain lat1, stronger effect = lower value 1 | S. cerevisiae deletion strains, locus YNL128W, strain TEP1, stronger effect = lower value 1.01 and 0.977 | S. cerevisiae deletion strains, locus YNL153C, strain GIM3, stronger effect = lower value 1.01 | S. cerevisiae deletion strains, locus YNL175C, strain NOP13, stronger effect = lower value 0.988 | S. cerevisiae deletion strains, locus YNL183C, strain NPR1, stronger effect = lower value 0.946 | S. cerevisiae deletion strains, locus YNL197C, strain WHI3, stronger effect = lower value 0.996 | S. cerevisiae deletion strains, locus YNL209W, strain ssb2, stronger effect = lower value 1 | S. cerevisiae deletion strains, locus YNL224C, strain SQS1, stronger effect = lower value 0.993 | S. cerevisiae deletion strains, locus YNL233W, strain BNI4, stronger effect = lower value 1.02 | S. cerevisiae deletion strains, locus YNL248C, strain rpa49, stronger effect = lower value 0.992 | S. cerevisiae deletion strains, locus YNL250W, strain rad50, stronger effect = lower value 0.985 | S. cerevisiae deletion strains, locus YNL271C, strain bni1, stronger effect = lower value 0.982 | S. cerevisiae deletion strains, locus YNL298W, strain CLA4, stronger effect = lower value 0.999 | S. cerevisiae deletion strains, locus YNL307C, strain MCK1, stronger effect = lower value 0.98 | S. cerevisiae deletion strains, locus YNL322C, strain KRE1 (second series), stronger effect = lower value 1.01 | S. cerevisiae deletion strains, locus YNR049C, strain mso1, stronger effect = lower value 0.999 | S. cerevisiae deletion strains, locus YNR052C, strain pop2, stronger effect = lower value 0.986 | S. cerevisiae deletion strains, locus YOL006C, strain TOP1, stronger effect = lower value 1.02 | S. cerevisiae deletion strains, locus YOL012C, strain htz1 1.11 | S. cerevisiae deletion strains, locus YOL147C, strain pex11, stronger effect = lower value 0.988 | S. cerevisiae deletion strains, locus YOR001W, strain rrp6, stronger effect = lower value 0.965 | S. cerevisiae deletion strains, locus YOR061W, strain CKA2, stronger effect = lower value 1.01 | S. cerevisiae deletion strains, locus YOR069W, strain VPS5, stronger effect = lower value 1.01 | S. cerevisiae deletion strains, locus YOR070C, strain gyp1, stronger effect = lower value 0.999 | S. cerevisiae deletion strains, locus YOR080W, strain dia2, stronger effect = lower value 0.997 | S. cerevisiae deletion strains, locus YOR083W, strain WHI5 (second series), stronger effect = lower value 1 | S. cerevisiae deletion strains, locus YOR083W, strain WHI5, stronger effect = lower value 1.03 | S. cerevisiae deletion strains, locus YOR106W, strain vam3, stronger effect = lower value 1.02 | S. cerevisiae deletion strains, locus YOR136W, strain idh2, stronger effect = lower value 0.998 | S. cerevisiae deletion strains, locus YOR144C, strain elg1, stronger effect = lower value 1 | S. cerevisiae deletion strains, locus YOR184W, strain ser1, stronger effect = lower value 0.984 | S. cerevisiae deletion strains, locus YOR231W, strain MKK1, stronger effect = lower value 0.984 | S. cerevisiae deletion strains, locus YOR265W, strain rbl2, stronger effect = lower value 1 | S. cerevisiae deletion strains, locus YOR270C, strain vph1, stronger effect = lower value 0.998 | S. cerevisiae deletion strains, locus YOR290C, strain snf2, stronger effect = lower value 0.993 | S. cerevisiae deletion strains, locus YOR316C, strain cot1, stronger effect = lower value 1 | S. cerevisiae deletion strains, locus YPL051W, strain arl3, stronger effect = lower value 0.998 | S. cerevisiae deletion strains, locus YPL055C, strain LGE1, stronger effect = lower value 0.983 | S. cerevisiae deletion strains, locus YPL078C, strain atp4, stronger effect = lower value 0.998 | S. cerevisiae deletion strains, locus YPL106C, strain sse1, stronger effect = lower value 1 | S. cerevisiae deletion strains, locus YPL240C, strain hsp82, stronger effect = lower value 1.01 | S. cerevisiae deletion strains, locus YPL241C, strain CIN2, stronger effect = lower value 1.01 | S. cerevisiae deletion strains, locus YPL256C, strain CLN2, stronger effect = lower value 1.02 | S. cerevisiae deletion strains, locus YPR119W, strain clb2, stronger effect = lower value 0.99 | S. cerevisiae deletion strains, locus YPR141C, strain kar3, stronger effect = lower value 0.988 | S. cerevisiae deletion strains, locus YPR163C, strain tif3, stronger effect = lower value 0.974 | S. cerevisiae deletion strains, locus YPR167C, strain met16, stronger effect = lower value 0.991 | S. cerevisiae deletion strains, strain wtn01, stronger effect = lower value 0.985 | S. cerevisiae strains, strain wild type, stronger effect = lower value 1.01
